Assay [1] in a line: Viability qHTS for spleen associated tyrosine kinase inhibitor (SYKi) naive MV4-11 cells (AID 1963823). Also: nearly all actives have a fitted effect of over 40% in size. As to conditions: MV4-11 AML viability, CellTiter-Glo luminescence, 72 h; series mostly up to 45 µM. A digest of the protocol:
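qHTS, SYK inhibitor-naive MV4-11; 500 cells/well; 72 hr compound exposure, 37 C; CellTiter-Glo added, 10 min RT; luminescence read.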
(In general: Quantitative high-throughput screening tests each substance at several concentrations.)

Assay [2] in a line: Viability qHTS for spleen associated tyrosine kinase inhibitor (SYKi) drug resistant MV4-11 cells (AID 1963824). Also: nearly all actives have a fitted effect of over 35% in size. As to conditions: SYKi-resistant MV4-11 viability, CellTiter-Glo, 72 h; series mostly up to 45 µM. A digest of the protocol: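 SYK inhibitor-resistant MV4-11 AML cells, 500 per well, added to predispensed compounds and incubated 72 hr at 37 C, 5% CO2. Viability measured by CellTiter-Glo luminescence after 10 min at room temperature.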

Potency data for 7 compounds are collected here from PubChem BioAssay (NCATS).

Inconclusive results are not listed. The source made the active and inactive calls. Calls follow the shape of the dose curve; as a rule, active = well fitted cell-killing curve with a large enough effect; inconclusive = small, poorly fitted or top-dose-only effect, or effect the other way; inactive = no such curve, though single readings can be large or run the other way.
Potency is read from the fitted curve at half-maximal effect.

On to `C[C@]12CC[C@H](O)C[C@@H]1CC[C@@H]1[C@@H]2CC[C@]2(C)[C@@H](C3=CC(=O)OC3)CC[C@]12O`, for which the Potency in assay [1] was 3210 nM (active); in assay [2], 2550 nM (active).
For `CO[C@H]1C[C@H](O[C@H]2CC[C@]3(C=O)[C@H]4CC[C@]5(C)[C@@H](C6=CC(=O)OC6)CC[C@]5(O)[C@@H]4CC[C@]3(O)C2)O[C@H](C)[C@H]1O`, the Potency in assay [1] is 63.2 nM (active); in assay [2], 39.9 nM (active).
For the compound `COC1CC(O[C@H]2CC[C@]3(C=O)C4CC[C@]5(C)[C@@H](C6=CC(=O)OC6)CC[C@]5(O)[C@@H]4CC[C@@H]3C2)OC(C)C1O[C@@H]1O[C@H](CO)[C@@H](O[C@@H]2O[C@H](CO)[C@@H](O)[C@H](O)[C@H]2O)[C@H](O)[C@H]1O` (some centres undefined), the values for the Potency in assay [1] and in assay [2] were 174 nM (active) and 123 nM (active), respectively.
With `C/C=C(\C)C(O)C(C)/C=C(C)/C=C/C/C(C)=C/Cc1nc(OC)c(OC)c(O[C@@H]2O[C@@H](C)[C@H](O)[C@@H](O)[C@H]2O)c1C` (some centres undefined), the figures for the Potency in assay [1] and in assay [2] were 100 nM (active) and 252 nM (active), respectively.
Taken in the same sequence, the figures for `COc1ccc(CN(C(=O)[C@@H](N)Cc2c(C)cc(C(N)=O)cc2C)[C@@H](C)c2ncc(-c3ccccc3)[nH]2)cc1C(=O)O` were “inactive” and “inactive”.
With `COc1cc2cc(c1Cl)N(C)C(=O)C[C@H](OC(=O)C(C)C)[C@]1(C)O[C@@H]1[C@H](C)[C@@H]1C[C@@](O)(NC(=O)O1)[C@H](OC)/C=C/C=C(\C)C2`, the Potency result in assay [1] and in assay [2] was “inactive” in each case.
`C[C@H]1CCC[C@H](O)CCC/C=C/c2cc(O)cc(O)c2C(=O)O1`: the Potency in assay [1] was 7310 nM (active); in assay [2], 9200 nM (active).
